The source of these data is PubChem BioAssay AID2685 (National Center for Advancing Translational Sciences (NCATS), 2010).

Screen size: about 320,000 compounds; about 2,100 (0.66%) were called active. Inconclusive results (about 53%) are left out. Calls follow the shape of the dose curve; as a rule, active = well fitted inhibition curve with a large enough effect in the signal ratio, with a control signal flat (not every such curve was filed as active); inconclusive = small, poorly fitted or top-dose-only effect, or effect the other way, or a change in a side signal; inactive = flat fitted curve, though single readings scatter; the % refers to the signal ratio. The entries come from a sample that favours actives as a whole.
Potency is read from the fitted curve at half-maximal effect.

The test can be described thus: qHTS Assay for Lipid Storage Modulators in Drosophila S3 Cells.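 As to cell number change: cells counted by Cell Tracker Red CMTPX staining in the red channel.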 As to lipid storage change, negative = inhibition: % is scaled to controls: 0 for no effect and ±100 for the full control effect. To be noted: BODIPY lipid droplet fluorescence, 18-24 h, cells fed with added oleic acid; cell number change: measured here: cell count max response; series mostly up to 46.1 µM; lipid storage change, negative = inhibition: at the top concentration. From the text:
NIH Molecular Libraries Probe Production Centers Network [MLPCN] NIH Chemical Genomics Center [NCGC] MLPCN Grant: 1 R03 MH085686-01 Assay Submitter (PI): Beller, Mathias; Max-Planck-Institut fur Biophysikalische Chemie NCGC Assay Overview: Storing lipids as a reservoir for energy or the anabolism of elementary metabolites is a common feature of probably all cells and is conserved from bacteria to humans. The universal cellular lipid storage organelle is the so-called lipid storage droplet (LD). Although ubiquitous, LDs share a simple structure composed of a hydrophobic core that harbors the storage lipids, which is shielded by a droplet-specific phospholipid monolayer to which proteins are attached. The current model of LD biogenesis involves an incorporation of the lipid core into the membrane leaflets of the endoplasmic reticulum (ER) followed by a subsequent budding-like maturation of a LD, which ultimately pinches off. Once released, LD volume can increase by localized lipogenesis or fusion of existing droplet. Storage lipids are re-mobilized enzymatically by lipase activity. Lipase regulation in the adipocyte is heavily studied and involves multiple components including catecholamine signaling, the LD-associated proteins Perilipin and comparative gene identification (CGI-58) and at least two lipases named hormone sensitive lipase (HSL) and adipocyte triglyceride lipase (ATGL). LD regulation outside of the adipocyte is poorly understood and only few components are known. However, there is an urgent need to learn more about ectopic fat depots as mislocalized storage of lipids, for example in the liver or muscle, is an eminent health problem associated with insulin resistance or the metabolic syndrome. We developed a laser-scanning cytometer assay to enable 1,536-well screening and combined the results of the small molecules screen with an RNAi database based on lipid storage.
Triacsin C (Sigma-Aldrich T-4540), an inhibitor of long-chain fatty acyl CoA synthetase that blocks synthesis of triglycerides, was used as a positive control for lipid under-storage. A total of 23 nL of compound solution of different concentrations were transferred to the assay plates using a Kalypsys pin tool equipped with a 1,536-pin array containing 10-nL slotted pins (FP1S10, 0.457-mm diameter, 50.8 mm long; V&P Scientific). One microliter of oleic acid (400 uM) was added, and the plate was lidded with stainless steel rubber gasket lined lids containing pinholes. […] Fluorescence was detected by excitation of the fluorophores with a 488-nm laser on an Acumen Explorer (TTP Lab Tech). The total intensity in channel 2 (500-530 nm) reflected lipid droplet accumulation. Cells were detected using channel 3 (575-640 nm) with 5-um width and 100-um depth filters. The ratio of the number of objects in PMT channel 2 over the number of objects in PMT channel 3 was also calculated. Percent activity was computed relative to an internal control (100% inhibited lipid droplet deposition due to the presence of 20 uM Triacsin C), which was added to 32 wells/plate.
In the case of `Cc1cccc(N2CCN(S(=O)(=O)c3ccc4c(c3)CCCN4C(=O)C3CCC3)CC2C)c1` (stereo unspecified), the “lipid storage change, negative = inhibition” value was 6.82% (inactive) and the cell number change came to -10.2%.

Turning to `Cc1cc(C)n2nc(C(=O)NNC(=O)c3ccc(Cl)cc3)nc2n1`, the Potency was 18.4 µM (active) and the cell number change is -28%.

Turning to `CCOC(=O)CN(C(=O)CSc1nnc(-c2ccncc2)n1CCCOC)c1ccccc1`, the “lipid storage change, negative = inhibition” value is -0.702% (inactive) and the cell number change is -3.7%.

On to `COCCN(CC1CCCN(C2Cc3ccccc3C2)C1)C(=O)CCC(F)(F)F` (stereo unspecified), for which the “lipid storage change, negative = inhibition” value was -0.431% (inactive) and the cell number change is 20.2%.

Take `CN1CCN(C(=O)c2cc(Cl)ccc2NC(=O)c2ccc(Cl)cc2Cl)CC1`: the molecule was classed as inactive.

On to `Cc1ccc[n+](CC(=O)N2CCCc3ccccc32)c1`, for which the outcome was inactive and the cell number change came to -16.8%.

On to `Cc1nc2ccccn2c1C(=O)NNC(=O)Nc1cccc(C(F)(F)F)c1`, for which the Potency was 1.46 µM (active) and the cell number change is -6.44%.

In the case of `CC1CCCN(C(=O)Cn2c3ccccc3c3nc4n(c(=O)c32)CCS4)C1` (stereo unspecified), the Potency was 7.31 µM (active) and the cell number change worked out at -9.4%.

In the case of `COc1cc2c(cc1OC)n(CC(=O)NC1CCCCCC1)n1c(C)cc(=O)nc21`, the Potency is 8.2 µM (active) and the cell number change is -21.9%.

Consider `CCOC(=O)C(C)(C)N(Cc1cccc(C)c1)S(=O)(=O)c1cccc([N+](=O)[O-])c1`, for which the “lipid storage change, negative = inhibition” value was -28.1% (inactive) and the cell number change was -5.11%.

On to `CC1(C)Cc2c(sc(NC(=O)C(=O)NCC3CCCO3)c2C(N)=O)CO1` (stereo unspecified), for which the call was inactive and the cell number change was -4.25%.

With `COc1ccc(CSc2nncn2C)cc1[N+](=O)[O-]`, the “lipid storage change, negative = inhibition” value is 18.5% (inactive) and the cell number change came out at -11.4%.

For the molecule `COCCCNC(=O)CSc1nc2ccccc2c(=O)n1Cc1ccc2c(c1)OCO2`, the “lipid storage change, negative = inhibition” value is 23.2% (inactive) and the cell number change stood at -4.93%.

As to `CCC(=O)N1CCc2cc(OC)c(OC)cc2C1COc1ccccc1OC` (stereo unspecified), the “lipid storage change, negative = inhibition” value was -23.2% (inactive) and the cell number change stood at -0.404%.

Consider `N#Cc1ncc(Cc2ccccc2)nc1C#N`, for which the Potency was 7.31 µM (active) and the cell number change is -22.9%.

In the case of `CN(C)S(=O)(=O)c1cccc(NC(=O)c2cncc(Br)c2)c1`, the “lipid storage change, negative = inhibition” value was 8.64% (inactive).

Take `CCOC(=O)C(N)CSC1CC(=O)N(c2ccc(C(=O)OC)cc2)C1=O` (stereo unspecified): the “lipid storage change, negative = inhibition” value was 25.9% (inactive) and the cell number change was 8.08%.

Turning to `C=CCOc1ccc(-c2nc3c(c(=O)[nH]c(=O)n3CCCC)n2C)cc1Br`, the “lipid storage change, negative = inhibition” value is -0.288% (inactive) and the cell number change is 12.1%.

Take `COC(=O)c1ccc(N2CCN(c3ccccc3)CC2)c(N)c1`: the “lipid storage change, negative = inhibition” value is 0.528% (inactive) and the cell number change worked out at 6.3%.

`Cc1[nH]n(-c2ccccc2)c(=O)c1N=Nc1ccc(Cl)cc1`: the Potency was 9.2 µM (active) and the cell number change was found to be -10.2%.

For `O=C1c2ccccc2C(=O)C1c1ccccc1`, the “lipid storage change, negative = inhibition” value is 2.57% (inactive) and the cell number change was found to be 3.81%.

On to `CS(=O)(=O)N(CC(=O)N1CCc2ccccc2C1)Cc1ccc(F)cc1`, for which the Potency is 0.13 µM (active) and the cell number change was -12.3%.

Regarding `CCOC(=O)C1=C(C)N=c2s/c(=C/c3ccc(OCC(=O)O)cc3)c(=O)n2C1c1ccc(OC)cc1OC` (stereo unspecified), the Potency is 11.6 µM (active) and the cell number change was -12.6%.

On to `COc1ccc(CNC(=O)C2=CC(c3ccc(OC)c(OC)c3)=NS(=O)(=O)N2C)cc1`, for which the “lipid storage change, negative = inhibition” value is -14.8% (inactive) and the cell number change is -8.36%.

On to `CC(C)C[C@H](NC(=O)C1(c2ccccc2)CCN(C(=O)[C@H]2CSCN2C(=O)OC(C)(C)C)CC1)C(=O)O`, for which the “lipid storage change, negative = inhibition” value is -0.167% (inactive).

As for `COC(=O)/C=C1\SC(=NC(=O)c2cccc(Cl)c2)NC1=O`, the “lipid storage change, negative = inhibition” value is -25.1% (inactive) and the cell number change was -23.4%.

Consider `COc1cc(C(=O)NC(c2ccccc2)c2ccccc2)cc(Cl)c1OC`, for which the “lipid storage change, negative = inhibition” value was -11.7% (inactive) and the cell number change amounted to 14.2%.

Regarding `CC(=O)Nc1ccc(S(=O)(=O)Oc2cccc(N3C(=O)C4CCCCC4C3=O)c2)cc1` (stereo unspecified), the molecule was classed as inactive and the cell number change worked out at 5.92%.

In the case of `O=C(NCc1ccccc1)C(c1ccccc1)N(C(=O)c1csnn1)C1CC1` (stereo unspecified), the result was inactive and the cell number change was 0.427%.

As for `O=c1[nH]n2cc(-n3cc([N+](=O)[O-])cn3)cnc2c1Br`, the result was inactive.

`COc1ccccc1C(=O)NCCn1cc(SCC(=O)NCC2CCCO2)c2ccccc21` (stereo unspecified): the Potency was 18.4 µM (active) and the cell number change was -16.8%.

Take `CC(C)(C)c1ccc(C(=O)CCC(=O)NCc2ccccc2)cc1`: the Potency is 14.6 µM (active) and the cell number change was 6.25%.

As to `CC(C)(C)NC(=O)NC(=O)COC(=O)C1=COCCO1`, the outcome was inactive and the cell number change came out at -19.1%.

Turning to `Cc1c(CN2CCCC(C(=O)c3cccc(OC(C)C)c3)C2)c(=O)n(-c2ccccc2)n1C` (stereo unspecified), the “lipid storage change, negative = inhibition” value was 5.83% (inactive) and the cell number change was 1.94%.

Turning to `COc1ccc(CCNC(=O)CCCN2C(=O)c3ccccc3C2=O)cc1OC`, the “lipid storage change, negative = inhibition” value is 4.9% (inactive) and the cell number change is 10.1%.

As for `CCCCN(c1ccccc1)c1ncnc2nc[nH]c12`, the “lipid storage change, negative = inhibition” value was -13.1% (inactive) and the cell number change was 0.284%.

`Cn1nccc1C(=O)NC1CC(C)(C)Cc2c1cnn2-c1ccc(F)cc1` (stereo unspecified): the “lipid storage change, negative = inhibition” value is 9.92% (inactive).

As to `COc1ccc(CNC(=O)Cc2cccs2)cc1OC`, the “lipid storage change, negative = inhibition” value was 5.76% (inactive) and the cell number change was 15.3%.

Consider `Cc1ccc2[nH]c(=O)c(CN(CCCN(C)C)C(=S)NCCc3ccccc3)cc2c1`, for which the “lipid storage change, negative = inhibition” value was -2.53% (inactive) and the cell number change was -4.82%.

For `COCCn1c(=O)[nH]c2cc(C(=O)NCCN3CCN(c4ccccc4F)CC3)ccc2c1=O`, the outcome was inactive and the cell number change came out at -8.35%.

Consider `CCCCC(O)(CCCC)C(=O)NN(C(=O)OC)c1ccccc1`, for which the “lipid storage change, negative = inhibition” value is 8.53% (inactive) and the cell number change came out at 0.36%.

With `CC1CCN(C(=O)C2CCCN(c3ncnc4c3nc3n4CCCCC3)C2)CC1` (stereo unspecified), the “lipid storage change, negative = inhibition” value was 20.4% (inactive) and the cell number change was -11.2%.

For `O=S(=O)(Nn1cnnc1)c1ccc2ccccc2c1`, the “lipid storage change, negative = inhibition” value is -1.16% (inactive) and the cell number change was -5.21%.

As for `CC(=O)NCCn1c(SCC#N)nc2ccccc2c1=O`, the “lipid storage change, negative = inhibition” value is 23.8% (inactive) and the cell number change is 8.06%.

Turning to `CC1(C(=O)NC2CCCCCCC2)CCC(=O)N1Cc1ccco1` (stereo unspecified), the “lipid storage change, negative = inhibition” value is -0.266% (inactive) and the cell number change is 2.23%.

Consider `O=C1C(Cc2ccc(O)cc2)NC(=S)N1C1CCCCC1` (stereo unspecified), for which the “lipid storage change, negative = inhibition” value is -15.9% (inactive) and the cell number change is 9.32%.

Take `C/C(=N/N=C1/NC(=O)CC(C(=O)Nc2ccccc2)S1)c1cccs1` (stereo unspecified): the “lipid storage change, negative = inhibition” value was 0.841% (inactive) and the cell number change worked out at 1.13%.

For the molecule `COc1ccc(Nc2cc(C)c3cc([N+](=O)[O-])ccc3n2)cc1`, the “lipid storage change, negative = inhibition” value was -8.57% (inactive) and the cell number change came to 3.7%.
